Laboratory results reported in PubChem BioAssay AID493165 (National Center for Advancing Translational Sciences (NCATS), 2011).
A number with no mark means an inactive call. The source made the active and inactive calls. The call rests on the fitted dose curve; in most records, active means well fitted curve in the direction sought with a large enough effect; inactive means no such curve, though single readings can be large or run the other way.

Assay: Retest of LOPAC molecules that induce DNA re-replication in SW480 adenocarcinoma cells.
Conditions: Hoechst DNA content imaging, 48 h; series mostly up to 45.1 µM; activity, positive = re-replication: at the top concentration
Source text: NIH Molecular Libraries Probe Production Network [MLPCN] NIH Chemical Genomics Center [NCGC] MLPCN Grant: Fast Track K99 CA136555 Assay Provider: Melvin DePamphilis, NICHD, NIH Assay Overview Eukaryotic cells normally restrict genome duplication to once per cell division. When this process is aberrant, DNA re-replication occurs when cells reinitiate DNA replication before the first round of replication is complete. DNA re-replication induces the DNA damage response, arrests cell proliferation, and triggers apoptosis. The cell cycle components cyclin A, Cdt-1, Cdc6 and geminin are critical regulators of this process and their misregulation results in DNA re-replication in normal and cancer cells. To identify compounds that induce re-replication in normal cells, an image-based assay was used to measure DNA content of nuclei, as detected by the fluorescent DNA binding dye, Hoechst. Cell nuclei were imaged by a fluorescence scanning plate imager and compounds that induce DNA re-replication were identified by the increase of nuclei with elevated fluorescence intensity.
Assay Protocol Summary For screening, 250 cells in 5 uL/well were dispensed into black clear 1536-well plates (Aurora) using a solenoid-based dispenser. Following transfer of 23 nL compound or DMSO vehicle by a pin tool, the plates were incubated 48 hr at 37 C and 5% CO2. After addition of 1 uL/well Hoescht stain, the plates were incubated 40 min at 37 C, 5% CO2 and total intensity of fluorescent objects (nuclei) were enumerated by an Acumen Explorer Ex3 (TTP LabTech) fluorescence scanning plate imager (405 nm excitation, 500-530 nm emission). Keywords: NIH Roadmap, MLPCN, MLI, MLSMR, qHTS, NCGC, DNA replication, cancer

SMILES | Potency | activity, positive = re-replication [%]
COc1cc2c(c(OC)c1OC)-c1ccc(OC)c(=O)cc1[C@@H](NC(C)=O)CC2 | 0.0337 µM (active) | –
C=C(C)[C@H]1Cc2c(ccc3c2O[C@@H]2COc4cc(OC)c(OC)cc4[C@@H]2C3=O)O1 | 1.07 µM (active) | –
CC(C)NP(=O)(NC(C)C)OP(=O)(NC(C)C)NC(C)C | – | 1.4
